High-throughput results as filed in PubChem BioAssay.
HCMV inh: blocks human cytomegalovirus replication. HFF cells, HCMV-luciferase reporter, 72 h; stronger effect = lower value. activity change, negative = inhibition, % at 57.5 µM. actives 4.5% (n = 410,000); in the data active = activity change below about -60%; inconclusive = no clear call, values can overlap the other calls; inactive = above about -39%
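Screen run at 2 compound doses on HFFs infected with reporter HCMV, MOI 1 PFU/cell. Luciferase activity from cell lysates at 72 h post infection gave inhibition relative to buffer-only and Salinomycin wells.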
FMDV antiviral: foot and mouth disease virus antiviral activity; FMDV antiviral cell-based qHTS; Potency, µM (highest dose often 57.9 µM), without a hit: top-dose activity change, negative = inhibition, most hits filed as inhibitors; actives 1.2% (n = 410,000); calls by dose curve; tested in HEK293T cells; note: read-out not given here; potency is the fitted concentration of half-maximal effect; nearly all actives have a fitted effect of over 45% in size
Giardia FBPA inh: Giardia lamblia aldolase inhibition | A8B2U2 | purified Giardia FBPA | Potency, µM (doses to about 59.6 µM), without a hit: at the top dose activity, negative = inhibition, most hits filed as inhibitors | actives 0.71% (n = 290,000) | AID 2451; note: potency is the fitted concentration of half-maximal effect; nearly all actives have a fitted effect of over 55% in size
Target sequence (A8B2U2 whole entry, looked up): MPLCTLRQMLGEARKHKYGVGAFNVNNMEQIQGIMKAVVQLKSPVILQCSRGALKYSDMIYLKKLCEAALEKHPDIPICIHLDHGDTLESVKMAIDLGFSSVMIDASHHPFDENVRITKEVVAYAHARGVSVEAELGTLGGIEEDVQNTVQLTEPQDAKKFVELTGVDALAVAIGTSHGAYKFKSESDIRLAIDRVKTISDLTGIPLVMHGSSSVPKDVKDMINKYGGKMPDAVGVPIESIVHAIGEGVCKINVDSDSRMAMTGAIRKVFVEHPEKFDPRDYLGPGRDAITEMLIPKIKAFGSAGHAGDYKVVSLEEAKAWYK
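Giardia FBPA (40 nM reagent) was preincubated 10 min at RT with compound (up to 57.5 uM final), then substrate plus GAPDH/TPI/NAD/arsenate coupling system with diaphorase/resazurin was added; resorufin fluorescence (525/598 nm) was read after 20 min.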
LASV entry inh: blocks Lassa virus binding to or entry into cells. Lassa virus pseudotype entry inhibition, cell reporter. Potency, µM (top dose mostly 37.9 µM), inactives show at the top dose activity change, negative = inhibition, actives largely listed as inhibitors. actives 1.2% (n = 300,000); calls by dose curve; tested in HEK293 cells; note: potency is the fitted concentration of half-maximal effect; nearly all actives have a fitted effect of over 50% in size
HCV inh: inhibitors of hepatitis C virus infection; actives 3.4% (n = 340,000); Potency, µM (highest dose often 41.8 µM), for inactives: at the top dose activity change, negative = inhibition, usual class: inhibitors; Huh7.5.1 HCVcc-Cre infection, luciferase reporter, 44 h; note: potency is the fitted concentration of half-maximal effect
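Infectious HCV cell culture screen: compound-treated cells (1,000/well, pre-plated 4 h) are infected with HCVcc-Cre at roughly 0.5 moi and grown 44 h. Infection is quantified by luciferase signal after 15 min substrate incubation at room temperature.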
Marburg entry inh: blocks Marburg virus binding to or entry into cells. Potency, µM (series often up to 37.8 µM), for the others: at the top dose activity change, negative = inhibition, usual class: inhibitors. actives 1.8% (n = 300,000). AID 540276. Marburg virus pseudotyped entry inhibition, cell reporter; calls by dose curve; tested in HEK293 cells; note: potency is the fitted concentration of half-maximal effect
Active calls of the source: *; ? = inconclusive; . = no result shown; [ ] = dose if it differs, or a comment. This is a sample that favours compounds with a hit; in the whole collection about 8.3% have one here. Unless noted, calls come from the whole dose curve; as a rule, active = well fitted curve in the direction sought with a large enough effect; inconclusive = small, poorly fitted or top-dose-only effect, or another doubt; inactive = no such curve, though single readings can be large; an effect the other way counts as inactive or inconclusive. % is set by controls: 0 for no effect and ±100 for the full control effect.

SMILES	HCMV inh	FMDV antiviral	Giardia FBPA inh	LASV entry inh	HCV inh	Marburg entry inh
Cc1ccc(C(=O)N2CCN(c3ccc(NC(=S)NC(=O)c4cccs4)cc3)CC2)cc1	-74.1*	-23.5%	-0.6%	?	2.24µM*	7.94µM*
Nc1nc2n(n1)C1(CCCCC1)C1=C(CCCC1)N2	.	.	-29.8%	.	.	.
CCCCCn1cc2c(c1-c1ccc(Cl)cc1)c(=O)n(C)c(=O)n2C	-0.4	0.0%	.	?	.	13.3%[46.1 µM]
CCCCC/C=C\C/C=C\CCCCCCCCCC(=O)NC(C)C(=O)O (centres undefined)	.	.	4.8%	.	.	.
CCOC(=O)c1ccc(N2C(=O)c3[nH]nc(-c4ccc(OCC)cc4)c3C2c2cccs2)cc1 (centres undefined)	-64.8*	?	.	?	.	?
CC(C)Cn1c(N)c(C(=O)COC(=O)c2ccc(F)cc2)c(=O)n(C)c1=O	-23.4	?	-1.2%	-27.0%[46.1 µM]	?	?
C[C@H]1[C@@H](NC(=O)Nc2ccc(Cl)cc2)CC[C@@]23CCCN2C(=O)CCC[C@@H]13	-9.0	.	.	.	.	.
O=C(COC(=O)/C=C/c1ccccc1)NC1CCS(=O)(=O)C1 (centres undefined)	0.0	2.4%	.	.	15.9%	.
Cc1c(C(=O)NCCc2ccccc2)cccc1-n1cnc2cccnc21	0.0	23.8%	.	29.2%[46.1 µM]	.	.
COCCN(Cc1cc2cc(C)ccc2[nH]c1=O)S(=O)(=O)c1ccc(Cl)cc1	-92.0*	-15.1%	5.9%	.	?	.
CCc1c(C(=O)NCCc2ccc(N3CCCCC3)cc2)[nH]c2ccc(Cl)cc12	.	.	.	-32.7%	.	-2.1%
CC(C)(C)c1ccc(OCC(=O)N2CCN(c3ccccn3)CC2)cc1	-94.3*	-27.3%	.	.	-15.5%	.
O=C(CCNC(=O)c1ccccc1Cl)Nc1nc(-c2ccc(F)cc2)cs1	-80.5*	?	-0.4%	?	-6.6%	-27.7%
COc1ccc(C2=Nn3c(nnc3-c3ccccc3Cl)SC2)cc1OC1CCCC1	-93.7*	31.6µM*	.	.	.	.
O=C(c1cc(-c2ccc3c(c2)OCO3)on1)N1CCCCC1	39.6	-29.6%	-8.8%	2.82µM*	?	?
CN(c1ccc(C(=O)N/N=C/c2cccc([N+](=O)[O-])c2)cc1)S(=O)(=O)c1ccccc1	-9.7	-14.6%	7.6%	?	12.6µM*	?
Cc1sc2ncnc(N3CCC(C(=O)Nc4ccc(S(N)(=O)=O)cc4)CC3)c2c1C	-78.6*	?	.	.	?	.
COC(=O)c1ccc(NC(=O)C2C3C=CC(C3)C2C(=O)O)cc1 (centres undefined)	-98.2*	-1.6%	6.0%	.	9.6%	.
CCSc1ccc2c(c1)N(CCCN1CCN(C)CC1)c1ccccc1S2	-38.2	-7.1%	-5.7%[21.7 µM]	.	?	.
O=C(COC(=O)c1c2c(nc3ccccc13)/C(=C\c1ccco1)CC2)NC1CCCC1	-36.3	11.6%	.	-10.6%	?	?
CCOc1ccc(C(=O)N2CCC(C(=O)c3ccc4c(c3)OCCO4)CC2)cc1	?	-23.9%	-0.5%	-19.7%	10µM*	-16.2%
COc1ccc(CCNc2cc(C)nc3c(-c4ccccc4)cnn23)cc1OC	-68.2*	6.0%	-20.2%	8.91µM*	?	9.2µM*
CCCCOc1cccc(-c2cc(C(=O)NNC(=S)NCC)c3ccccc3n2)c1	-7.4	75.6%	1.1%	30.3%[14.3 µM]	.	-9.4%
COc1cc(/C=N/NC(=O)CCNC(=O)c2ccccc2Cl)ccc1O	70.1	3.1%	0.4%	4.1%	4.3%	12.0%
COc1ccc(-c2csc(NC(=O)c3ccccc3NS(=O)(=O)c3ccc(F)c(F)c3)n2)cc1	-99.7*	?	-6.7%	3.66µM*	2.82µM*	2.31µM*
SMILES	HCMV inh	FMDV antiviral	Giardia FBPA inh	LASV entry inh	HCV inh	Marburg entry inh
O=C(COc1ccccc1F)Nc1ccc(N2CCOCC2)cc1N1CCOCC1	-3.5	8.6%	.	10.6%	-4.0%	4.3%[46.1 µM]
COc1cc(/C=N/NC(=O)CCc2ccccc2)ccc1O	31.9	-7.6%	0.6%	2.82µM*	0.9%	?
CCn1c(C(=O)NCc2cc(Br)ccc2OC)cc2oc3ccccc3c21	?	-17.9%	.	.	.	2.82µM*
CC1CCC2(CC1)NC(=O)N(CC(=O)NCc1ccc3c(c1)OCO3)C2=O (centres undefined)	?	-11.2%	-0.6%	.	12.7%	.
CCCc1ccc(Oc2cc(C)nc(N3CCOCC3)n2)cc1	-28.0	-0.7%	-1.2%	?	?	-18.6%
Cc1oc(-c2ccccc2NC(=O)C2CCC2)nc1CNC(=O)c1ccc(C#CC(C)(C)O)cc1	.	2.1%	.	.	.	.
CCOC(=O)c1ccc(N2C(=O)c3[nH]nc(-c4ccccc4)c3C2c2cccs2)cc1 (centres undefined)	-98.1*	-57.9%	.	?	.	?
COc1ccccc1CNc1ncnc2ccc(-c3cccc(NS(C)(=O)=O)c3)cc12	.	-19.2%	-0.6%	.	.	.
O=C1C=C(c2cccs2)C[C@H](c2ccccc2)[C@H]1n1nnc([N+](=O)[O-])n1	-80.2*	-1.9%	?	?	?	1.26µM*
COc1cc2c(cc1OC)C(c1ccc(-c3ccc(Cl)cc3Cl)o1)=NCC2	?	14.1µM*	-10.5%	14.1µM*	11.2µM*	6.31µM*
COc1cc(CN2CCC3(CCC(CNC(=O)c4ccco4)O3)CC2)ccc1O (centres undefined)	.	-10.6%	.	.	.	.
COC(=O)c1ccc2nc(Nc3nc4ccc(F)cc4s3)sc2c1	-85.2*	?	-0.5%	6.31µM*	32.6%	0.794µM*
CN(C)CCNC(=O)/C(=C/c1ccc(-c2cccc([N+](=O)[O-])c2)o1)NC(=O)c1ccccc1	-21.9	-28.8%	-5.2%	?	10µM*	?
CC(C)OC(=O)c1c(NC(=O)c2cc3nc(-c4ccccc4)cc(C(F)(F)F)n3n2)sc2c1CCCC2	-2.9	-1.4%	.	5.8%[46.1 µM]	.	.
O=C(CSc1ccc2nc(-c3ccccc3)cn2n1)Nc1ccccc1	71.4	39.7%	.	?	.	.
COc1ccccc1N1CCN(C(=O)CN2C(=O)COc3ccc(S(=O)(=O)N4CCCC4)cc32)CC1	15.1	-11.5%	.	-3.4%[46.1 µM]	.	0.2%[46.1 µM]
Cc1ccn2cc(-c3ccc4c(c3)NC(=O)CO4)nc2c1	-83.9*	0.0%	?	.	1.4%	.
Cc1ccc(C(=O)Nc2nc(-c3ccccn3)cs2)cc1S(=O)(=O)N1CCOCC1	-97.2*	?	.	.	5.62µM*	.
O=C1c2ccccc2C(=O)N1CCCC[C@]12Cc3ccccc3[C@H](O1)c1c(c3ccccc3oc1=O)O2	.	.	.	.	.	-29.2%[14.2 µM]
c1ccc2sc(NCC3CCCO3)nc2c1 (centres undefined)	77.5	17.8%	0.0%	-13.0%[46.1 µM]	3.2%	?
CCCn1c(=S)[nH]c2cc(C(=O)N3CCCC(C(=O)OCC)C3)ccc2c1=O (centres undefined)	28.7	17.8µM*	-22.3%	-29.6%	?	?
Cc1noc(C)c1C(=O)N1CCC2(CC1)CN(c1ccccn1)C2	.	-13.1%	-3.9%	.	.	.
Cc1nn(-c2nc3ccccc3[nH]2)c(=O)c2ccccc12	-90.5*	0.794µM*	-5.1%	?	13.9%	?
CC1CCN(C(=O)c2[nH]cnc2C(=O)N[C@@H](C)C(=O)OCc2ccccc2)CC1	-9.5	-29.0%	0.8%	.	3.55µM*	.
CCCCCCCN(C(=O)CCl)c1cccc(C)c1	-86.4*	28.2µM*	8.9%	8.3%	12.6µM*	3.3%
CCOC(=O)[C@H]1[C@H]2COc3ccc(OC)cc3[C@@H]2N2C(=O)c3ccccc3NC(=O)[C@@]12C	-80.0*	-4.3%	.	.	?	.
COc1cc(-c2nc3cc(C)ccn3c2NC2CCCCC2)ccc1-c1ccc(C(C)=O)cc1	-94.4*	?	.	.	?	.
